Here are results for six molecules from PubChem BioAssay (NCATS).

SMILES strings stand for the structures. Inconclusive results are not listed. The source made the active and inactive calls. Calls come from the whole dose curve; as a rule, active = well fitted curve in the direction sought with a large enough effect; inconclusive = small, poorly fitted or top-dose-only effect, or another doubt; inactive = no such curve, though single readings can be large; an effect the other way counts as inactive or inconclusive.

Assay [1] is described as follows: OV-KATE Cancer Cell Toxicity qHTS against the NCATS CANVASS Library (AID 1347345). The gist of the method: (§1)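 In this cytotoxicity screen, 1000 cells per well rested 4 hours, then received compound (11 concentrations) for a 72-hour incubation; an ATP-dependent luminescent signal (CellTiter-Glo) was the endpoint.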
(qHTS replaces the single test concentration by a dilution series.)

Assay [2] can be described thus: HPAF-II Cancer Cell Toxicity qHTS against the NCATS CANVASS Library (AID 1347346). Note: series mostly up to about 38 µM; nearly all actives have a fitted effect of over 55% in size. A digest of the protocol:
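Using 1000 HPAF-II cells per well, we titrated compounds over 11 concentrations for 72 h at 37 degrees C/5% CO2, with bortezomib as control. Cell survival was quantified by CellTiter-Glo luminescence.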

The nature of assay [3]: OV-SAHO Cancer Cell Toxicity qHTS against the NCATS CANVASS Library (AID 1347348). Note: series mostly up to about 38 µM; nearly all actives have a fitted effect of over 55% in size. A digest of the protocol:
as §1

Assay [4] is described as follows: U-118MG Cancer Cell Toxicity qHTS against the NCATS CANVASS Library (AID 1347351). Note: series mostly up to about 38 µM. A digest of the protocol:
as §1

A short description of assay [5]: HPAF-II 24hr Apoptosis Induction qHTS against the NCATS CANVASS Library (AID 1347356). A digest of the protocol: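 Using an 11-point qHTS format, HPAF-II cells in DMEM/10% FBS received compounds for 24 h; doxorubicin titration as control. Caspase-3/7 activity quantified by DEVD-luciferase luminescence.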
Assay [6] is described as follows: HPAF-II 12hr Apoptosis Induction qHTS against the NCATS CANVASS Library (AID 1347358). A digest of the protocol:
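Twelve-hour compound exposure of HPAF-II cells in DMEM with 10% FBS, then luminescent Caspase-Glo 3/7 detection after 15 min at room temperature; doxorubicin control.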

A short description of assay [7]: HEK293 24hr Apoptosis Induction qHTS against the NCATS CANVASS Library (AID 1347359). A digest of the protocol: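 Caspase-3/7 activation measured as luminescence from the DEVD-based Caspase-Glo reagent, 15 min at room temperature, following 24-hour compound treatment of HEK293 cells.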
The nature of assay [8]: HPAF-II 18hr Apoptosis Induction qHTS against the NCATS CANVASS Library (AID 1347360). A digest of the protocol:
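HPAF-II cells at 500/well were exposed for 18 h at 37 C to an 11-point compound series. Caspase-3/7 activity was read by Caspase-Glo luminescence after 15 min at RT.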

Assay [9] addresses Luciferin 4-monooxygenase (Photinus pyralis) (UniProt P08659). The experiment in a line: Firefly luciferase counterscreen qHTS: Assay Interference Panel against the NCATS CANVASS Library (AID 1347363). Note: series mostly up to about 57 µM. A digest of the protocol:
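Luminescence inhibition readout: compounds (11-point qHTS) sat 15 min at room temperature with substrate mix (0.013 mM luciferin and ATP), then firefly luciferase was added and signal read 5 min later.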

Assay [10] in a line: qHTS for ATAD5 Agonist screened against the NCATS CANVASS Library (AID 1347367).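 Note: luciferase reporter driven by ATAD5 which rises upon DNA damage.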 A digest of the protocol: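 Luciferase reporter under ATAD5 control, stably integrated in HEK293T cells (2000/well). Compounds (11 points) incubated 16 h at 37C; viability read first by CellTiter-Fluor, then luminescence reporting ATAD5 activation. MMS positive control.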
Assay [11] in a line: MCF7 Cancer Cell Toxicity qHTS against the NCATS CANVASS Library (AID 1347369). A digest of the protocol:
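MCF7 cells (500/well) were exposed 72 h at 37 °C to compounds in an 11-point series. Viability was read as ATP content by CellTiterGlo luminescence.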

Assay [12] in a line: qHTS for ATAD5 Antagonist screened against the NCATS CANVASS Library (AID 1347370). Note: nearly all actives have a fitted effect of over 65% in size. Note: potency is the fitted concentration of half-maximal effect. The gist of the method: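 HEK293T-ATAD5 luc reporter, 2000 cells/well; 5hr attach; cpd + 10 uM 5-FUrd; 16hr 37C, 5% CO2. Readouts: CellTiter-Fluor fluorescence (1hr), then Amplite luciferase luminescence (30min RT).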
A short description of assay [13]: J3T Cancer Cell Toxicity qHTS against the NCATS CANVASS Library (AID 1347371). The gist of the method:
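ATP-based cytotoxicity in canine J3T cells: 72 hr exposure at 37C, 11-point titration, CellTiterGlo luminescent detection.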

The target of assay [14] is Nuclear receptor subfamily 1 group I member 3 (Homo sapiens) (UniProt Q14994). The assay is described as follows: qHTS for Constitutive Androstane Receptor (CAR) Agonist screened against the NCATS CANVASS Library (AID 1347373).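 Note: every well also contained 1.5 µM PK11195 alongside the test compound.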 A digest of the protocol: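 In an 11-point concentration series, compounds were incubated 24hr with HepG2 cells carrying hCAR and a CYP2B6-2.2kb reporter, with PK11195 at 1.5uM final. A CellTiter-Fluor viability read preceded the ONE-Glo luminescence read.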

A short description of assay [15]: 10-beta competent E. coli microbial cell viability qHTS against the NCATS CANVASS Library (AID 1347376). Note: series mostly up to about 46 µM. The gist of the method: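 Overnight 37C exposure of 10-beta E. coli (0.2 OD) to an 11-point concentration series; ATP-based luminescence after 20 min room-temperature reagent incubation; daunomycin as control.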
Assay [16] is described as follows: qHTS for H2AX Agonists against the NCATS CANVASS Library (AID 1347378). The gist of the method: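 CHO-K1 cells (1000/well, overnight at 37C) exposed to compounds at several concentrations for 3 hr at 37C, 0.76% DMSO final. Lysates read by TR-FRET (phospho-H2AX S139 Eu-cryptate antibody / H2AX-d2 antibody) after 24 hr at room temperature; 665/615 nm ratio.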
Assay [17] in a line: qHTS for Inflammasome Signaling Inhibitors: IL-1-beta AlphaLISA screen against the NCATS CANVASS Library (AID 1347379).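 Note: human THP-1 cells primed with LPS then triggered with ATP.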 A digest of the protocol:
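THP-1, 1 hr compound pre-incubation, then LPS 250 ng/mL + ATP 1.25 mM (final); 16 hr total with compound; IL-1B AlphaLISA, ex 680/em 615 nm; 11-point qHTS, up to 57.5 uM final.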

A short description of assay [18]: Cytotoxicity qHTS for assessment of Hepg2 cells membrane integrity screened against the NCATS CANVASS Library (AID 1347387). The gist of the method:
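Membrane damage in HepG2 monolayers was estimated from released LDH, measured with CytoTox-ONE (ex 560/em 590 nm), after 5 hr treatment across 0.59 nM - 46 uM final.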

The nature of assay [19]: Vero-766 cells viability qHTS against the NCATS CANVASS Library: Counterscreen for Zika virus inhibition assay (AID 1347394). Note: series mostly up to about 46 µM; nearly all actives have a fitted effect of over 60% in size. A digest of the protocol:
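Vero 766 cells (1000/well), without Zika virus, were exposed to compounds for 72 h at 37C. Viability was measured by CellTiter Glo luminescence. Media-only wells served as 100% inhibition.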

The nature of assay [20]: Viability qHTS for inhibitors of the SERCaMP assay screened against the NCATS CANVASS Library (AID 1347400). Note: series mostly up to about 92 µM; nearly all actives have a fitted effect of over 70% in size. The gist of the method:
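Measures loss of viability in SERCaMP reporter SH-SY5Y cells treated for 48 h with compounds; luminescent ATP detection by CellTiter-Glo.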

Sequence of Nuclear receptor subfamily 1 group I member 3 (Homo sapiens) (Q14994 whole entry, looked up): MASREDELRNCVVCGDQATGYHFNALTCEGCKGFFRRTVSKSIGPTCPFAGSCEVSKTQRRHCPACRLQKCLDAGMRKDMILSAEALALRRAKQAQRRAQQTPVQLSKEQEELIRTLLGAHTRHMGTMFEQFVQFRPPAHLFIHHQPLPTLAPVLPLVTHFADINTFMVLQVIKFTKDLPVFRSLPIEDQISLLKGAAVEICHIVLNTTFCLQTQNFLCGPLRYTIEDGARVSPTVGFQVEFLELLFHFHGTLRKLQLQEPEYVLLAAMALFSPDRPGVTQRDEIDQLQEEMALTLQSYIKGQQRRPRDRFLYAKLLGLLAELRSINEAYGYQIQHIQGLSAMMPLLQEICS
Sequence of Luciferin 4-monooxygenase (Photinus pyralis) (P08659 whole entry, looked up): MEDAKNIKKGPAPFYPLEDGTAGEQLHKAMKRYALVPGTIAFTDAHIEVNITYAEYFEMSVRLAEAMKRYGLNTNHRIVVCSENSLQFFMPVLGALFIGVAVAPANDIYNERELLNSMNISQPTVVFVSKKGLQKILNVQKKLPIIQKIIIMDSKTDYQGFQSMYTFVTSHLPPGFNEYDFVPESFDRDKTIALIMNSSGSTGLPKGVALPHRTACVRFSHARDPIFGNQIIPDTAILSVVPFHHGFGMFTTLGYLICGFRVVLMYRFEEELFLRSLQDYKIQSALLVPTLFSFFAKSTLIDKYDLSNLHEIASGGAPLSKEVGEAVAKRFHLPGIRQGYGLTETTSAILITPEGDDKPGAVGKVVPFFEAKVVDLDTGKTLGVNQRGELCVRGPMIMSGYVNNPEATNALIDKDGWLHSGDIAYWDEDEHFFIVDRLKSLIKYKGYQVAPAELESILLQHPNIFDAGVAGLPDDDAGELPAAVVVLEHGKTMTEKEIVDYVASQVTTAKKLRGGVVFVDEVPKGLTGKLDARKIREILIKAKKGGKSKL

With `CS/C=C/C(N)=O`, the Potency result in [1], in assay [2], in assay [3], in assay [4], in [6] and in assay [7] was “inactive” each time. For the same molecule, the Potency entry in [8], in assay [9], in assay [10], in assay [11], in assay [12] and in assay [13] was “inactive” throughout. Moreover, the Potency result in [16], in assay [17], in assay [19] and in [20] was “inactive” throughout. The result in assay [5], in assay [14], in assay [15] and in assay [18] was inactive.

On to `CC12C[C@]3(O)O[C@@H](O1)[C@]1(COC(=O)c4ccccc4)[C@@H]3CC21OC1OC(CO)C(O)C(O)C1O` (stereo not given in full), for which the Potency entry in [1], in assay [2], in assay [3], in assay [4], in assay [6] and in assay [7] was “inactive” in each case. Besides, the Potency entry in [8], in assay [9], in assay [10], in assay [11], in assay [12] and in assay [13] was “inactive” throughout. Also, the Potency entry in [16], in assay [17], in assay [19] and in [20] was “inactive” in each case. The result in assay [5], in assay [14], in assay [15] and in assay [18] was inactive.

Turning to `COc1ccc(CCCc2cc(O)c(OC)c(O)c2)c(O)c1O`, the Potency result in [1], in [2], in assay [3], in [4], in assay [6] and in [7] was “inactive” each time. The Potency entry in [8], in assay [9], in [10], in assay [11], in assay [13] and in assay [16] was “inactive” each time. Moreover, the Potency result in assay [17], in [19] and in assay [20] was “inactive” each time. The call in [5], in assay [14], in assay [15] and in assay [18] was inactive. For the same molecule, the Potency in assay [12] is 11.7 µM (active).

Take `O=C(O)Cc1c[nH]c2ccccc12`: the Potency entry in assay [1], in assay [2], in assay [3], in assay [4], in assay [6] and in assay [7] was “inactive” each time. Besides, the Potency entry in assay [8], in assay [9], in [10], in assay [11], in [12] and in [13] was “inactive” in each case. Besides, the Potency entry in assay [16], in [17], in assay [19] and in assay [20] was “inactive” in each case. Also, the outcome in assay [5], in assay [14], in assay [15] and in assay [18] was inactive.

Regarding `OCc1ccc2ocnc2c1`, the Potency result in [1], in [2], in [3], in assay [4], in [6] and in assay [7] was “inactive” throughout. For the same molecule, the Potency result in assay [8], in assay [9], in assay [10], in assay [11], in assay [12] and in [13] was “inactive” throughout. The Potency entry in [16], in [17], in assay [19] and in [20] was “inactive” throughout. The call in [5], in assay [14], in assay [15] and in [18] was inactive.

Turning to `O=Cc1ccc2n1C[C@@]1(C[C@H](O)[C@@H](CO)O1)OC2`, the Potency entry in assay [1], in [2], in assay [3], in [4], in [6] and in assay [7] was “inactive” throughout. Also, the Potency entry in assay [8], in [9], in assay [10], in assay [11], in [12] and in [13] was “inactive” throughout. Further, the Potency result in assay [16], in [17], in assay [19] and in assay [20] was “inactive” in each case. Further, the outcome in assay [5], in assay [14], in [15] and in assay [18] was inactive.
